We go through 21 compounds from PubChem BioAssay.

Test [1] can be described thus: antimalarial activity against Dd2 strain (AID 2302;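 active = growth inhibition above 50% at the single 2 µM test dose, taken to imply half-maximal potency below 2 µM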;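 also: 0% = DMSO untreated growth and 100% = chloroquine plus artemisinin killed control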). The conditions noted are these: P. falciparum Dd2 in RBCs, LDH growth readout, 72 h; at 2 µM; hits give high values.
Test [2] can be described thus: HepG2 cytotoxicity, primary screen, cytotoxicity control for P. falciparum antimalarial project, cell-based, ATP luminescence (AID 2303;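 active = inhibition above 50%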;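 also: 0% = DMSO wells and 100% = digitonin-killed cells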). The conditions noted are these: HepG2 viability, 24-48 h, at 10 µM, hits give high values.
Test [3] deals with L-lactate dehydrogenase (Plasmodium falciparum (isolate CDC / Honduras)) (UniProt Q27743). Description: PfLDH activity inhibition – cell lysate, 3D7 strain, counter-screen for P. falciparum growth inhibition project (AID 2304).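 Also: 0% = vehicle and 100% = reference inhibitor.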 The following applies: P. falciparum 3D7 crude extract, LDH APAD/NBT absorbance; at 2 µM; hits give high values. On the technique in general: Counterscreens check selectivity or assay interference.

A short description of test [4]: inhibition of 3D7 malaria parasite growth – strain 3D7 (AID 2306).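 Also: 0% = DMSO wells and 100% = chloroquine plus artemisinin control wells.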 The conditions noted are these: P. falciparum 3D7 erythrocytic growth, LDH absorbance, 72 h; at 2 µM; hits give high values.
Test [5] deals with Calcium-dependent protein kinase 1 (Plasmodium falciparum (isolate 3D7)) (UniProt P62344). As to the kind of experiment: PfCDPK1 kinase inhibitors, biochemical, TCAMS library (AID 1159585; cut-off not given, nearly all actives have IC50 up to about 0.98 µM;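 also: inhibitors leave more ATP so luminescence rises with inhibition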). The conditions noted are these: recombinant PfCDPK1, Kinase-Glo ATP depletion luminescence. Background: In Kinase-Glo more light means more ATP remaining.
In test [6] the target is Plasmodium falciparum protein kinase 6 (PK6, PF3D7_1337100) (UniProt Q8IDW1). As to the kind of experiment: PfPK6 kinase inhibitors, biochemical, TCAMS library (AID 1159586). The conditions noted are these: recombinant PfPK6, Kinase-Glo ATP depletion luminescence.
Test [7] has as its target Protein kinase 7 (PK7), Plasmodium falciparum 3D7 (PF3D7_0213400) (UniProt Q7YTF7). Description: inhibition of Plasmodium PK7 catalytic activity – biochemical, TCAMS antimalarial set, Kinase-Glo luminescence (AID 1159587). The conditions noted are these: recombinant PfPK7, Kinase-Glo ATP depletion luminescence.
Test [8] deals with Calcium-dependent protein kinase 4 (Plasmodium falciparum (isolate 3D7)) (UniProt Q8IBS5). Description: PfCDPK4 kinase inhibitors, biochemical, TCAMS library (AID 1159588; cut-off not given, nearly all actives have IC50 up to about 0.91 µM). The conditions noted are these: recombinant PfCDPK4, Kinase-Glo ATP depletion luminescence.

Broadly, the inhibition is the relative decrease from the control value, in per cent.

The structures appear in SMILES notation. Unmarked numbers belong to inactive results. For part of these data: Measured potencies and affinities stand elsewhere. Activity calls are given as the source filed them. Unless noted, no rule for the calls is given here.

Chain of Calcium-dependent protein kinase 1 (Plasmodium falciparum (isolate 3D7)) (P62344 whole entry, looked up): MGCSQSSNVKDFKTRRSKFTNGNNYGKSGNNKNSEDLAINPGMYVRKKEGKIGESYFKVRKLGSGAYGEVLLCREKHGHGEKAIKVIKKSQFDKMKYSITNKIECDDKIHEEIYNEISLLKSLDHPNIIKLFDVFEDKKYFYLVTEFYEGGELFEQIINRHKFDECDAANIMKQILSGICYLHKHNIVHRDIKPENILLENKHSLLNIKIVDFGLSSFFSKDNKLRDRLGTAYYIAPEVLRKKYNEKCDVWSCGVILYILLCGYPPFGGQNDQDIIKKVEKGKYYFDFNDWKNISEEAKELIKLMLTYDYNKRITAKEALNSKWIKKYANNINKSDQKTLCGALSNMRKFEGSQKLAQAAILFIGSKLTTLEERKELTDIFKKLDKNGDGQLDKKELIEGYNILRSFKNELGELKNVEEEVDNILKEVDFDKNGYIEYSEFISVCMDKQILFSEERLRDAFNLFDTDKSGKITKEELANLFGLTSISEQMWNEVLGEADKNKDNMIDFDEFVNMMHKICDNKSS
Chain of L-lactate dehydrogenase (Plasmodium falciparum (isolate CDC / Honduras)) (Q27743 whole entry, looked up): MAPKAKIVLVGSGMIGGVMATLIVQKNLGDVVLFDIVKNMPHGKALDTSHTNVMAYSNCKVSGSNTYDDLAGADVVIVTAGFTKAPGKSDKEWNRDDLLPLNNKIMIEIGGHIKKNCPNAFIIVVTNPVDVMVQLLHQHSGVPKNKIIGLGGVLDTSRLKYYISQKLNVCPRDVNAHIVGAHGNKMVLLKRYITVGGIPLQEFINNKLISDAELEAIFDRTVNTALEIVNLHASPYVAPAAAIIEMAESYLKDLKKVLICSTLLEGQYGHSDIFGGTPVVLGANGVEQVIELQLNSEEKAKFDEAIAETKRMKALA
Chain of Plasmodium falciparum protein kinase 6 (PK6, PF3D7_1337100) (Q8IDW1 1-305): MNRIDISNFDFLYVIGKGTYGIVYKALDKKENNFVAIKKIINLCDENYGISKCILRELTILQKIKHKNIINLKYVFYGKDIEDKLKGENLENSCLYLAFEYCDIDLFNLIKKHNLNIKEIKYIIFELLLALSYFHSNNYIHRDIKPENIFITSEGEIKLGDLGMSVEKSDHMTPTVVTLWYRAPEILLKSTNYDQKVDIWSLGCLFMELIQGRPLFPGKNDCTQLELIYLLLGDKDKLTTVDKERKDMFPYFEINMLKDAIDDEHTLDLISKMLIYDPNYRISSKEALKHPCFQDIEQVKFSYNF
Chain of Protein kinase 7 (PK7), Plasmodium falciparum 3D7 (PF3D7_0213400) (Q7YTF7 1-343): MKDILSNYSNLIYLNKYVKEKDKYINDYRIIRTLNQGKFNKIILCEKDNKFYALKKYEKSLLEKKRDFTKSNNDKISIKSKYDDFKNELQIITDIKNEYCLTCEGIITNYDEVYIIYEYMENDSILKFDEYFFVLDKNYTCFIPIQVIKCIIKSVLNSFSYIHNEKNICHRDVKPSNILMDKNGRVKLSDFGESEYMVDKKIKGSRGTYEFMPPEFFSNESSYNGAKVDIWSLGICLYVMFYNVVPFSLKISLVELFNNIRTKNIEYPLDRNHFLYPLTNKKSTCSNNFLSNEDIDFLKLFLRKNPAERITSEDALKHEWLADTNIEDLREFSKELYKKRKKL
Chain of Calcium-dependent protein kinase 4 (Plasmodium falciparum (isolate 3D7)) (Q8IBS5 whole entry, looked up): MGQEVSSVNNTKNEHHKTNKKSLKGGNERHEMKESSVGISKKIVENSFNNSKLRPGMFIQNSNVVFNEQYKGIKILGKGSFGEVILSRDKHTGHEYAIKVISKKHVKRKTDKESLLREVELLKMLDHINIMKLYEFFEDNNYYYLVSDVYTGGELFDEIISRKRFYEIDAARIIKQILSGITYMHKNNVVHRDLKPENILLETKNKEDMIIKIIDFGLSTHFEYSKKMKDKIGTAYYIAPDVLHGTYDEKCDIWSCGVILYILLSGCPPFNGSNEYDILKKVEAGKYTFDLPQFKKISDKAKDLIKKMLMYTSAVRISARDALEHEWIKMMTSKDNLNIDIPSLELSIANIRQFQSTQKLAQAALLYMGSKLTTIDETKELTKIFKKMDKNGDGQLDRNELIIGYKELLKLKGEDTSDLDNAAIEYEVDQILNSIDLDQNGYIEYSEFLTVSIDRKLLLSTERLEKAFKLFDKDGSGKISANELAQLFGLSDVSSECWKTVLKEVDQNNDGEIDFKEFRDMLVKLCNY

Take `Cc1cccc2[nH]c(-c3ccc(-c4ccc(CN5CCN(CCN6CCOCC6)CC5)cc4)s3)nc12`: the growth inhibition was 99% (active) in test [1] and 100% (active) in test [4]. Also, the inhibition in test [2] was 41%; in test [3], 3%. For the same compound, the result in test [5], in test [6], in test [7] and in test [8] was inactive.
Take `O=C(Nc1ccc(Cl)c(Cl)c1)Nc1ccc(F)c([N+](=O)[O-])c1`: the growth inhibition is 96% (active) in test [1] and 101% (active) in test [4]. The inhibition was 49% in test [2] and -3% in test [3]. In addition, the result in test [5], in test [6], in test [7] and in test [8] was inactive.
Take `Cc1cccc2[nH]c(-c3cccc(-c4ccc(NC(=O)c5cccc(C(N)=O)c5)cc4)c3)nc12`: the growth inhibition in test [1] is 61% (active); in test [4], 100% (active). Further, the inhibition in test [2] is 25%; in test [3], 4%. In addition, the outcome in test [5], in test [6], in test [7] and in test [8] was inactive.
With `CCC1N=C(N)N=C(N)N1OCc1ccc(Cl)c(Cl)c1` (stereo not drawn), the results for the growth inhibition in test [1] and in test [4] were 90% (active) and 93% (active), respectively. For the same compound, the inhibition in test [2] was 54% (active); in test [3], -4%. The result in test [5], in test [6], in test [7] and in test [8] was inactive.
Turning to `CCOc1cc(C(=O)Nc2cccnc2)cc(Br)c1OCCC(C)C`, the figures for the growth inhibition in test [1] and in test [4] were 51% (active) and 88% (active), respectively. Besides, the inhibition in test [2] is 4%; in test [3], 1%. The outcome in test [5], in test [6], in test [7] and in test [8] was inactive.
Consider `O=C(NC(c1ccccc1)c1ccccc1)C(c1cc2ccccc2o1)N1CCN(C(c2ccccc2)c2ccccc2)CC1` (stereo not drawn), for which the growth inhibition in test [1] is 78% (active); in test [4], 95% (active). Besides, the inhibition in test [2] and in test [3] was -1% in each case. The outcome in test [5], in test [6], in test [7] and in test [8] was inactive.
On to `Cc1cccc2[nH]c(-c3cccc(-c4ccc(NC(=O)NCc5ccccc5)cc4)c3)nc12`, for which the growth inhibition in test [1] was 47%; in test [4] it was 101% (active). Moreover, the figures for the inhibition in test [2] and in test [3] were 35% and -2%, respectively. In addition, the outcome in test [5], in test [6], in test [7] and in test [8] was inactive.
As for `O=C(Nc1ccc(-c2nc3ccccc3[nH]2)cc1)c1ccc(Cl)s1`, the results for the growth inhibition in test [1] and in test [4] were 34% and 99% (active), respectively. Moreover, the inhibition in test [2] is 16%; in test [3] it was 4%. The result in test [5], in test [6], in test [7] and in test [8] was inactive.
On to `Nc1nc(N)c2cc(CNc3ccc(Cl)c(Cl)c3)ccc2n1`, for which the growth inhibition in test [1] was 55% (active); in test [4] it was 93% (active). Besides, the inhibition in test [2] was 62% (active); in test [3] it was 5%. Moreover, the outcome in test [5], in test [6], in test [7] and in test [8] was inactive.
On to `COc1nc(NCC(C)C)nc(Oc2ccc(=O)n(Cc3ccccc3)n2)n1`, for which the growth inhibition was 93% (active) in test [1] and 97% (active) in test [4]. For the same compound, the results for the inhibition in test [2] and in test [3] were 1% and 5%, respectively. Moreover, the outcome in test [5], in test [6], in test [7] and in test [8] was inactive.
On to `O=C(Cc1cccs1)NC(CCCN1CCC(Oc2cccc(Cl)c2)CC1)c1ccc(Cl)c(Cl)c1` (stereo not drawn), for which the growth inhibition in test [1] was 70% (active); in test [4] it was 86% (active). Moreover, the values for the inhibition in test [2] and in test [3] were 39% and 3%, respectively. Besides, the outcome in test [5], in test [6], in test [7] and in test [8] was inactive.
`Oc1ccccc1CCNCC1CCc2ccccc2C1` (stereo not drawn): the growth inhibition in test [1] and in test [4] was 98% (active) each time. For the same compound, the values for the inhibition in test [2] and in test [3] were 37% and 0%, respectively. In addition, the result in test [5], in test [6], in test [7] and in test [8] was inactive.
As for `CC(C)(C)c1ccc(C(=O)Nc2cccc(Nc3c(C(=O)NCc4cccc(C(F)(F)F)c4)cnc4c(O)cccc34)c2)cc1`, the growth inhibition in test [1] was 79% (active); in test [4], 83% (active). In addition, the figures for the inhibition in test [2] and in test [3] were 40% and 1%, respectively. Besides, the outcome in test [5], in test [6], in test [7] and in test [8] was inactive.
`C=C(C)Cn1cc(C2CCN(CCCCNC(=O)c3sc(-c4ccc(Cl)cc4Cl)nc3CO)CC2)c2ccccc21`: the results for the growth inhibition in test [1] and in test [4] were 19% and 82% (active), respectively. In addition, the results for the inhibition in test [2] and in test [3] were 22% and 4%, respectively. The result in test [5], in test [6], in test [7] and in test [8] was inactive.
In the case of `O=C(NCc1cccc(Br)c1)c1ccc(CNC2CCN(Cc3ccccc3)CC2)cc1`, the growth inhibition in test [1] was 49%; in test [4], 100% (active). Further, the figures for the inhibition in test [2] and in test [3] were 3% and 4%, respectively. The result in test [5], in test [6], in test [7] and in test [8] was inactive.
Regarding `COC(=O)C(Cc1ccccc1)NC(=O)NC1CCN(c2ccnc(Nc3ccc(F)cc3)n2)C1` (stereo not drawn), the growth inhibition is 14% in test [1] and 90% (active) in test [4]. The figures for the inhibition in test [2] and in test [3] were 0% and -3%, respectively. Moreover, the result in test [5], in test [6], in test [7] and in test [8] was inactive.
Consider `CCn1c(-c2nonc2N)nc2c(C#CC(C)(C)O)ncc(OCCNCCc3ccc(OC)cc3)c21`, for which the figures for the growth inhibition in test [1] and in test [4] were 44% and 91% (active), respectively. Also, the inhibition in test [2] is 4%; in test [3], -7%. In addition, the result in test [5], in test [6], in test [7] and in test [8] was inactive.
As to `CC(C)CNCc1ccc(-c2ccc(CN(CCCN3CCN(C)CC3)C(=O)CCC3CCCC3)cc2)cc1`, the values for the growth inhibition in test [1] and in test [4] were 87% (active) and 96% (active), respectively. The inhibition was 50% (active) in test [2] and 5% in test [3]. The outcome in test [5], in test [6], in test [7] and in test [8] was inactive.
In the case of `CCc1nc2c(cnn2CC)c(NC2CCOCC2)c1CNC(=O)c1ccoc1C`, the growth inhibition in test [1] was 87% (active); in test [4] it was 97% (active). The figures for the inhibition in test [2] and in test [3] were 6% and 2%, respectively. For the same compound, the result in test [5], in test [6], in test [7] and in test [8] was inactive.
With `COC(=O)c1ccccc1COc1ccc(CC2(NC(=O)[C@H](Nc3ccc(C#N)c4ccccc34)C(C)(C)C)CCCC2)cc1`, the growth inhibition in test [1] was 82% (active); in test [4] it was 95% (active). The results for the inhibition in test [2] and in test [3] were 1% and 2%, respectively. The result in test [5], in test [6], in test [7] and in test [8] was inactive.
For `Fc1cccc(COc2ccc(Nc3ncnc4sc(C#CC5CCCCN5)cc34)cc2Cl)c1` (stereo not drawn), the growth inhibition was 100% (active) in test [1] and 101% (active) in test [4]. The figures for the inhibition in test [2] and in test [3] were 30% and 3%, respectively. For the same compound, the outcome in test [5], in test [6], in test [7] and in test [8] was inactive.
